Laboratory results reported in PubChem BioAssay AID1159580 (chemical genetic matrix, 2015).
The campaign covered roughly 5,500 compounds. About 2,000 (36%) were called active. About 18% were inconclusive and are not listed. No stated cut-off is given here; in the data, active means normalized growth mostly below about 0.91 (no sharp cut-off); inconclusive means no clear call, values can overlap the other calls; inactive means mostly above about 0.92. This is one part of the list.

Assay: chemical genetic growth profiling, strain panel (AID 1159580);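 further: tested at 20 µM; growth read once vehicle control cultures reached saturation at 30 °C; 1 = growth at the plate median or of vehicle wells; lower values mean less growth of the strain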
Conditions: growth OD

Measured: normalized growth

CC(=O)c1cc2c(cc1O)OC(C)(C)C=C2
active: S. cerevisiae deletion strains, locus YDR101C, strain arx1, hits give low values 0.891 | S. cerevisiae deletion strains, locus YLR371W, strain rom2, hits give low values 0.808
inactive: S. cerevisiae deletion strains, locus YAL013W, strain DEP1, hits give low values 0.991 | S. cerevisiae deletion strains, locus YBR021W, strain FUR4, hits give low values 1.01 | S. cerevisiae deletion strains, locus YBR229C, strain ROT2, hits give low values 0.983 | S. cerevisiae deletion strains, locus YCL029C, strain bik1, hits give low values 0.993 | S. cerevisiae deletion strains, locus YDL035C, strain GPR1, hits give low values 1 | S. cerevisiae deletion strains, locus YDL074C, strain BRE1, hits give low values 0.974 | S. cerevisiae deletion strains, locus YDL101C, strain DUN1, hits give low values 0.999 | S. cerevisiae deletion strains, locus YDL134C, strain PPH21, hits give low values 1.01 | S. cerevisiae deletion strains, locus YDL185W, strain tfp1, hits give low values 0.993 | S. cerevisiae deletion strains, locus YDL192W, strain arf1, hits give low values 0.976 | S. cerevisiae deletion strains, locus YDR162C, strain NBP2, hits give low values 1 | S. cerevisiae deletion strains, locus YDR318W, strain mcm21, hits give low values 0.999 | S. cerevisiae deletion strains, locus YDR388W, hits give low values 0.992 | S. cerevisiae deletion strains, locus YDR502C, strain sam2, hits give low values 1 | S. cerevisiae deletion strains, locus YER110C, hits give low values 0.979 | S. cerevisiae deletion strains, locus YER155C, strain BEM2, hits give low values 0.975 | S. cerevisiae deletion strains, locus YER167W, strain BCK2, hits give low values 0.96 | S. cerevisiae deletion strains, locus YGL078C, strain dbp3, hits give low values 1.03 | S. cerevisiae deletion strains, locus YGL086W, strain mad1, hits give low values 0.972 | S. cerevisiae deletion strains, locus YGL248W, strain PDE1, hits give low values 0.997 | S. cerevisiae deletion strains, locus YGR078C, strain PAC10, hits give low values 1.01 | S. cerevisiae deletion strains, locus YGR135W, strain pre9, hits give low values 1.02 | S. cerevisiae deletion strains, locus YGR252W, strain gcn5, hits give low values 1.07 | S. cerevisiae deletion strains, locus YHR079C, strain IRE1 (second series), hits give low values 0.988 | S. cerevisiae deletion strains, locus YHR094C, strain hxt1, hits give low values 0.983 | S. cerevisiae deletion strains, locus YHR129C, strain ARP1, hits give low values 0.991 | S. cerevisiae deletion strains, locus YHR200W, strain rpn10, hits give low values 0.97 | S. cerevisiae deletion strains, locus YIL066C, strain RNR3, hits give low values 0.979 | S. cerevisiae deletion strains, locus YIL073C, strain SPO22, hits give low values 1.03 | S. cerevisiae deletion strains, locus YIL125W, strain kgd1, hits give low values 0.974 | S. cerevisiae deletion strains, locus YIR030C, strain dcg1, hits give low values 0.982 | S. cerevisiae deletion strains, locus YJL095W, strain BCK1, hits give low values 1.02 | S. cerevisiae deletion strains, locus YJL134W, strain LCB3, hits give low values 0.98 | S. cerevisiae deletion strains, locus YJL168C, strain set2, hits give low values 0.991 | S. cerevisiae deletion strains, locus YJL187C, strain SWE1 (second series), hits give low values 1.03 | S. cerevisiae deletion strains, locus YJR043C, strain POL32, hits give low values 0.935 | S. cerevisiae deletion strains, locus YKL009W, strain mrt4, hits give low values 1.01 | S. cerevisiae deletion strains, locus YKL068W, hits give low values 0.973 | S. cerevisiae deletion strains, locus YKL085W, strain MDH1 (second series), hits give low values 0.976 | S. cerevisiae deletion strains, locus YKL085W, strain MDH1, hits give low values 0.976 | S. cerevisiae deletion strains, locus YKL190W, strain CNB1, hits give low values 0.991 | S. cerevisiae deletion strains, locus YKR001C, strain vps1, hits give low values 0.968 | S. cerevisiae deletion strains, locus YLR039C, strain RIC1, hits give low values 0.952 | S. cerevisiae deletion strains, locus YLR058C, strain SHM2, hits give low values 0.999 | S. cerevisiae deletion strains, locus YLR102C, strain apc9, hits give low values 0.981 | S. cerevisiae deletion strains, locus YLR268W, strain sec22, hits give low values 0.99 | S. cerevisiae deletion strains, locus YLR330W, strain CHS5, hits give low values 0.983 | S. cerevisiae deletion strains, locus YLR418C, strain cdc73, hits give low values 0.964 | S. cerevisiae deletion strains, locus YML016C, strain PPZ1, hits give low values 0.938 | S. cerevisiae deletion strains, locus YML032C, strain rad52, hits give low values 0.993 | S. cerevisiae deletion strains, locus YML124C, strain tub3, hits give low values 0.965 | S. cerevisiae deletion strains, locus YMR078C, strain ctf18, hits give low values 0.956 | S. cerevisiae deletion strains, locus YMR223W, strain ubp8, hits give low values 1.01 | S. cerevisiae deletion strains, locus YMR307W, strain GAS1, hits give low values 1.15 | S. cerevisiae deletion strains, locus YNL067W, strain RPL9B, hits give low values 1.01 | S. cerevisiae deletion strains, locus YNL233W, strain BNI4, hits give low values 0.991 | S. cerevisiae deletion strains, locus YNL250W, strain rad50, hits give low values 0.997 | S. cerevisiae deletion strains, locus YNL271C, strain bni1, hits give low values 0.977 | S. cerevisiae deletion strains, locus YNL298W, strain CLA4, hits give low values 1.01 | S. cerevisiae deletion strains, locus YNL307C, strain MCK1, hits give low values 0.975 | S. cerevisiae deletion strains, locus YNR052C, strain pop2, hits give low values 1.06 | S. cerevisiae deletion strains, locus YOL012C, strain htz1 0.862 | S. cerevisiae deletion strains, locus YOL147C, strain pex11, hits give low values 0.96 | S. cerevisiae deletion strains, locus YOR061W, strain CKA2, hits give low values 0.982 | S. cerevisiae deletion strains, locus YOR069W, strain VPS5, hits give low values 0.989 | S. cerevisiae deletion strains, locus YOR136W, strain idh2, hits give low values 1.01 | S. cerevisiae deletion strains, locus YOR144C, strain elg1, hits give low values 0.984 | S. cerevisiae deletion strains, locus YOR184W, strain ser1, hits give low values 0.901 | S. cerevisiae deletion strains, locus YOR316C, strain cot1, hits give low values 0.985 | S. cerevisiae deletion strains, locus YPR119W, strain clb2, hits give low values 0.982 | S. cerevisiae deletion strains, locus YPR141C, strain kar3, hits give low values 0.962 | S. cerevisiae deletion strains, locus YPR163C, strain tif3, hits give low values 0.993 | S. cerevisiae deletion strains, locus YPR167C, strain met16, hits give low values 0.993 | S. cerevisiae deletion strains, strain wtn01, hits give low values 0.947 | S. cerevisiae strains, strain wild type, hits give low values 0.983
